Reference: PubChem BioAssay (Tox21)
“And” between values parts separate entries of the source, which are not always exact repeats. Equal entries are not always repeated. Inconclusive results are not listed. A structure can be active in one record and inactive in another. The source made the active and inactive calls. Unless noted, the call rests on the fitted dose curve; in most records, active means well fitted curve in the direction sought with a large enough effect in the repeat runs; inconclusive means weak or mixed curves; inactive means no such curve, though single readings can be large; an effect the other way counts as inactive or inconclusive.

Assays:
[1] = molecular target: Retinoic acid receptor RXR-alpha (Homo sapiens) (UniProt P19793); test: qHTS assay to identify small molecule agonists of the RXR signaling pathway (AID 1159527; calls by dose curve; further: nearly all actives have a fitted effect of over 35% in size; further: potency means the concentration at half of the fitted maximal effect)
In short: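 GeneBLAzer RXR-alpha-UAS-bla HEK 293T cells in 2% charcoal-stripped FBS medium were exposed to compounds for 16 hr at 37 C in agonist mode. Beta-lactamase reporter read as 460/530 nm FRET ratio after 2 hr substrate loading.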

[2] = qHTS assay to identify small molecule agonists of the RXR signaling pathway - cell viability counter screen (AID 1159529); further: nearly all actives have a fitted effect of over 50% in size; further: potency means the concentration at half of the fitted maximal effect
In short: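 RXR-alpha-UAS-bla HEK 293T cells in medium with 2% charcoal-stripped FBS were pre-incubated 5 hr, then compound-treated 16 hr at 37 C. Viability was read by CellTiter-Glo luminescence in the same wells as the beta-lactamase assay, with tetraoctyl ammonium bromide as positive control.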

[3] = qHTS assay to identify small molecule antagonists of the retinoid acid receptor (RAR) signaling pathway - cell viability counter screen (AID 1159551); further: nearly all actives have a fitted effect of over 35% in size; further: potency means the concentration at half of the fitted maximal effect
In short: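 C3RL4 RARE-luciferase cells, 1,000/well, incubated overnight, then dosed with compound plus 1 uM retinol (final). After 6 hr at 37 C, viability read by CellTiter-Glo ATP luminescence following 30 min at room temperature.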

[4] = qHTS assay to identify small molecule antagonists of the retinoic acid receptor (RAR) signaling pathway (AID 1159552; further: nearly all actives have a fitted effect of over 50% in size; further: potency means the concentration at half of the fitted maximal effect)
In short: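 Retinol signaling pathway inhibitors screened in C3RL4 RARE-luciferase reporter cells seeded overnight at 37 C, then compounds added with 1 uM (final) retinol as pathway substrate. After 6 hr at 37 C, luciferase luminescence read after 30 min at room temperature.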

[5] = qHTS assay to identify small molecule agonists of the retinoic acid receptor (RAR) signaling pathway (AID 1159553); further: potency means the concentration at half of the fitted maximal effect
In short: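 C3RL4 RARE-luciferase cells were seeded at 1,000/well and grown overnight at 37 C, then exposed to compounds for 6 hr at 37 C, 5% CO2. Luciferase reagent was added and luminescence was read after 30 min at room temperature.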

[6] = qHTS assay to identify small molecule antagonists of the estrogen related receptor (ERR) signaling pathway - cell viability counter screen (AID 1224818); further: series mostly up to about 46 µM
In short: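 ERR cells, 2,000 per well, compound added after 6 h and incubated 17.5 h at 37 C. Viability read by CellTiter-Fluor fluorescence after a further 30 min at 37 C.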

[7] = qHTS assay to identify small molecule antagonists of the estrogen related receptor (ERR) signaling pathway (AID 1224819;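 further: luminescence from an ERR-driven luciferase reporter measured with One-Glo reagent; series mostly up to about 46 µM; nearly all actives have a fitted effect of over 50% in size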)
In short: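 ERR reporter cell line (NTP) plated at 2,000 cells/well, settled 6 h at 37C/5% CO2, then exposed to LOPAC compounds for 18 h at 37C. One-Glo luciferase luminescence read after 30 min at room temperature.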

[8] = qHTS assay to identify small molecule agonists of the estrogen related receptor (ERR) signaling pathway (AID 1224820)
In short: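 ERR reporter cells (NTP line) plated 2,000/well, incubated 6 h at 37 C/5% CO2, then pinned with compounds in DMSO and held 18 h at 37 C. One-Glo added; luminescence read after 30 min at room temperature.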

[9] = system: estrogen-related receptor alpha (ERRalpha) with PGC-1alpha coactivator, human; test: qHTS assay to identify small molecule antagonists of the estrogen related receptor signaling pathway with the pleiotropic PPARgamma coactivator (PGC) (AID 1224821; calls by dose curve;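 further: series mostly up to about 46 µM; lower luminescence signal means antagonism of PGC/ERR signalling; nearly all actives have a fitted effect of over 50% in size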)
In short: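 Cells engineered for PGC/ERR signalling (line from NTP) were plated 6 h at 37 C/5% CO2, then exposed to DMSO-dissolved compound for 18 h at 37 C. Luciferase activity was read by One-Glo luminescence after 30 min at room temperature.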

[10] = qHTS assay to identify small molecule antagonists of the estrogen related receptor signaling pathway with the pleiotropic PPARgamma coactivator (PGC) cell viability counter screen (AID 1224822; further: potency means the concentration at half of the fitted maximal effect)
In short: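 PGC/ERR cells rested 6 h, then compound-treated 17.5 h at 37 C. CellTiter-Fluor added for 30 min at 37 C, viability measured by fluorescence intensity.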

Measured: Potency
On the % scale 0 is the no-effect control and ±100 the full control effect.

Retinoic acid receptor RXR-alpha (Homo sapiens), sequence (P19793 whole entry, looked up): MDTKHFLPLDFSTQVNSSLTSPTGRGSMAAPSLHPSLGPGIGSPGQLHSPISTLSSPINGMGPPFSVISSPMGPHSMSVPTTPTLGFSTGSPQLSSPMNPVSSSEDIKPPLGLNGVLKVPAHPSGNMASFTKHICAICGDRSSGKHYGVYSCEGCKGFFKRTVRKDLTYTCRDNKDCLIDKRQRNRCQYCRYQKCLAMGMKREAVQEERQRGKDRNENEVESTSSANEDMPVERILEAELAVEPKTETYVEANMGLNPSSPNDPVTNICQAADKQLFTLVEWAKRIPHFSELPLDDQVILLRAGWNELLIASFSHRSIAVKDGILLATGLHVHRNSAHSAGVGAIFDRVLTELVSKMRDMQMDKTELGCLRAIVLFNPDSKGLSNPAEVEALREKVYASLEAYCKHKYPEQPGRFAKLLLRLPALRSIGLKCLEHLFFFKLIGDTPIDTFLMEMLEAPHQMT

CN(C)CCOC(C)(c1ccccc1)c1ccccn1 (stereo not drawn)
inactive: all assays above

NC1CCCCC1
inactive: [1] | [2] | [3] | [4] | [5]

CC1(C)S[C@@H]2[C@H](NC(=O)[C@H](N)c3ccccc3)C(=O)N2[C@H]1C(=O)O
inactive: [1] | [2] | [3]

Cc1cc(=O)oc2cc(O)ccc12
inactive: [2] | [3]
active: [1] 43.6 µM

Oc1ccccc1
inactive: [2] | [3] | [4] | [5]
inactive and 11 µM (active): [1]

Cc1cccc(C)c1
inactive: [1] | [2] | [3]

CC(=O)CCC(=O)O
inactive: [1] | [2] | [3]

CCCCCCc1ccc(O)cc1O
active: [2] 49.1 µM and 54.9 µM
inactive: [1] | [3] | [4] | [5]

O=C(O)c1ccccc1
inactive: [1] | [2] | [3]

Cc1cc(C)nc(NS(=O)(=O)c2ccc(N)cc2)n1
inactive: [2] | [3] | [4] | [5]
14 µM (active) and inactive: [1]

C/C=C/C=C/C(=O)O
inactive: [2] | [3]
inactive and 49 µM (active): [1]

Cc1ncc([N+](=O)[O-])n1C
inactive: [1] | [2] | [3]

CN(N=O)C(=O)N[C@@H]1[C@@H](O)[C@H](O)[C@@H](CO)O[C@@H]1O
inactive: [1] | [2] | [3] | [4] | [5]

CCCCOC(=O)c1ccc(O)cc1
active: [5] 27.3 µM
inactive: [1] | [2] | [3] | [4]

CCOc1ccc(NC(C)=O)cc1
inactive: [1] | [2] | [3]

CC12CCC(CC1)C(C)(C)O2
inactive: [1] | [2] | [3] | [4] | [5]

CC1(C)O[C@@H]2C[C@H]3[C@@H]4CCC5=CC(=O)C=C[C@]5(C)[C@@]4(F)[C@@H](O)C[C@]3(C)[C@]2(C(=O)CO)O1
inactive: [1] | [2] | [3] | [4] | [5]

Nc1c(N=Nc2ccc(-c3ccc(N=Nc4cc(S(=O)(=O)O)c5ccccc5c4N)cc3)cc2)cc(S(=O)(=O)O)c2ccccc12
inactive: [1] | [2] | [4] | [5]
active: [3] 17.2 µM

COc1ccc(C(Cl)=C(c2ccc(OC)cc2)c2ccc(OC)cc2)cc1
inactive: [1] | [2] | [3] | [4] | [5]

O=C1O[C@H]([C@@H](O)CO)C(O)=C1O
inactive and 12.3 µM (active): [1]
inactive: [2] | [3]

NS(=O)(=O)O
inactive: [1] | [2] | [3]

O=S1(=O)OC(c2ccc(O)cc2)(c2ccc(O)cc2)c2ccccc21
inactive: [1] | [2] | [3] | [4] | [5]

CCCCC1(COC(=O)CCC(=O)O)C(=O)N(c2ccccc2)N(c2ccccc2)C1=O
inactive: [1] | [2] | [3] | [4] | [5]

O=C(O)CC(O)C(=O)O (stereo not drawn)
inactive: [1] | [2] | [3] | [4] | [5]

Cc1c(C(=O)O)c(O)cc2c1C(=O)c1c(O)c([C@@H]3O[C@H](CO)[C@@H](O)[C@H](O)[C@H]3O)c(O)c(O)c1C2=O
inactive: [1] | [2] | [4] | [5]
active: [3] 33.5 µM and 48.6 µM

NC(CO)(CO)CO
inactive: [1] | [2] | [3] | [4] | [5]

CN1CCC[C@H]1c1cccnc1
inactive: [1] | [2] | [3]

COc1ccc(CN(CCN(C)C)c2ccccn2)cc1
40.2 µM (active) and inactive: [2]
not listed: [7] | [8] | [9]
inactive: all other assays above

CCCCCCCC(=O)OCC(COC(=O)CCCCCCC)OC(=O)CCCCCCC
inactive: [1] | [2] | [3] | [4] | [5]

CC(=O)C(=O)O
inactive: [1] | [3] | [4] | [5]

CCCc1cc(=O)[nH]c(=S)[nH]1
inactive: [1] | [3] | [4] | [5]

CS(=O)(=O)OCCCCOS(C)(=O)=O
inactive: [3] | [4] | [5]
inactive and 17.4 µM (active): [1]

CC(C)c1c(C(=O)Nc2ccccc2)c(-c2ccccc2)c(-c2ccc(F)cc2)n1CC[C@@H](O)C[C@@H](O)CC(=O)O
inactive: [1] | [2] | [3] | [5] | [6] | [10]

Nc1ccc(S(N)(=O)=O)cc1
inactive: [3]
5.52 µM (active) and inactive: [1]

O=c1[nH]cnc2c1ncn2[C@H]1CC[C@@H](CO)O1
inactive: [1] | [3] | [4] | [5]

C=C(C)C(=O)OCC(C)O (stereo not drawn)
inactive: [1] | [3] | [4] | [5]

C=CCc1ccc(O)c(OC)c1
inactive: [1] | [3] | [4] | [5]

F[B-](F)(F)F
inactive: [1] | [3]

Nc1c2c(nc3ccccc13)CCCC2
not listed: [2]
inactive: all other assays above

CCCC[P+](CCCC)(CCCC)CCCC
inactive: [1] | [2] | [3] | [5]

NS(=O)(=O)c1cc2c(cc1Cl)NCNS2(=O)=O
not listed: [4] | [5]
inactive: all other assays above

OC[C@H]1O[C@H](O[C@]2(CCl)O[C@H](CCl)[C@@H](O)[C@@H]2O)[C@H](O)[C@@H](O)[C@H]1Cl
inactive: [1] | [3]

O=C1c2c(O)cccc2Cc2cccc(O)c21
inactive: [1] | [3]

CC(=O)Nc1c(I)c(NC(C)=O)c(I)c(C(=O)O)c1I
inactive: [1] | [2] | [3] | [5]

CC(O)(P(=O)(O)O)P(=O)(O)O
inactive: [1] | [3]

CN1CCc2cccc3c2[C@H]1Cc1ccc(O)c(O)c1-3
active: [3] 69.3 µM
inactive: [1]

Cc1ncc([N+](=O)[O-])n1CCO
inactive: [1] | [3] | [4] | [5]

COc1cccc(O)c1O
inactive: [1] | [3]
active: [4] 56.6 µM

CN(C)CCOC(c1ccccc1)c1ccccc1
inactive: [1] | [2] | [3] | [5] | [6] | [10]

CCN(CC)C(=O)c1cccc(C)c1
inactive: [1] | [3] | [4] | [5]

CCCCC(CC)C(=O)O (stereo not drawn)
inactive: [1] | [3]

CN(C)C(=O)Nc1ccc(Cl)c(Cl)c1
inactive and 19.5 µM (active): [1]
inactive: [3] | [4] | [5]

CCOC(N)=O
inactive: [1] | [3]

CNNCc1ccc(C(=O)NC(C)C)cc1
inactive: [1] | [3]

NC(=O)c1cccnc1
inactive: [1] | [3]

Cn1c(=O)c2c(ncn2C)n(C)c1=O
not listed: [2]
inactive: all other assays above

Cc1ccc(S(=O)(=O)O)cc1
inactive: [1] | [3]

CCc1nc(N)nc(N)c1-c1ccc(Cl)cc1
inactive: [1] | [3]

C[C@](N)(Cc1ccc(O)c(O)c1)C(=O)O
inactive: [1] | [3] | [5] | [6] | [10]

O=C1NC(=O)C(c2ccccc2)(c2ccccc2)N1
inactive: [1] | [3] | [6] | [10]

CCN(Cc1c(F)cccc1Cl)c1c([N+](=O)[O-])cc(C(F)(F)F)cc1[N+](=O)[O-]
inactive: [3] | [5]

O=C(Nc1ncc([N+](=O)[O-])s1)c1cccs1
active: [2] 6.01 µM | [3] 23.7 µM | [5] 1.06 µM
inactive: [4]

CC/C(=C(\c1ccccc1)c1ccc(OCCN(C)C)cc1)c1ccccc1
active: [3] 61.5 µM and 61.1 µM and 54.9 µM | [4] 54.4 µM [middle of 5 runs] | [10] 27.6 µM

CC(=O)CC(c1ccccc1)c1c(O)c2ccccc2oc1=O (stereo not drawn)
inactive: [3]

CCCCCCCCCCCC[N+](C)(C)Cc1ccccc1
active: [2] 6.78 µM and 8.43 µM and 1.69 µM | [3] 60 µM and 74.5 µM

Nc1ccc(O)c([N+](=O)[O-])c1
inactive: [3] | [4] | [7] | [9] | [10]
active: [1] 7.76 µM

CN[C@H]1CC[C@@H](c2ccc(Cl)c(Cl)c2)c2ccccc21
active: [4] 26.6 µM
not listed: [1] | [2] | [5]
inactive: all other assays above

O=C1NS(=O)(=O)c2ccccc21
inactive: [2] | [3] | [5]

CN1[C@@H]2CC(OC(=O)[C@H](CO)c3ccccc3)C[C@H]1[C@@H]1O[C@@H]12 (stereo partly drawn)
inactive: [3]

CN(C)C(=S)SC(=S)N(C)C
active: [2] 5.02 µM and 3.89 µM and 1.9 µM | [3] 48.6 µM | [4] 1.77 µM and 1.93 µM and 2.37 µM | [5] 0.668 µM

CC(C)NCC(O)c1ccc(O)c(O)c1 (stereo not drawn)
inactive: [1] | [3] | [6] | [7] | [9] | [10]

Cc1cn([C@H]2C=C[C@@H](CO)O2)c(=O)[nH]c1=O
inactive and 17.4 µM (active): [1]
inactive: [3] | [6] | [10]

O=C1OC2(c3ccccc31)c1cc(Br)c(O)c(Br)c1Oc1c2cc(Br)c(O)c1Br
inactive: [3] | [4] | [5]

O=CC(=O)c1ccccc1
inactive: [2] | [4] | [5]

COc1ccc2c(c1)c(CC(=O)O)c(C)n2C(=O)c1ccc(Cl)cc1
not listed: [1] | [2]
inactive: all other assays above

COc1ccc2cc(S(=O)(=O)N[C@H](CC(=O)N[C@H](Cc3ccc(CN4[C@H](C)CCC[C@@H]4C)cc3)C(=O)N(C)C(C)C)c3ccc4c(c3)OCO4)ccc2c1
active: [2] 2.32 µM | [4] 51.6 µM
inactive: [5]
